Measurements reported in PubChem BioAssay (Tox21).
Records with an inconclusive call do not appear. Calls of active or inactive are those of the source. Unless noted, calls follow the shape of the full dose curve.

Tests used:
[1] = Nuclear factor erythroid 2-related factor 2/antioxidant responsive element (Nrf2/ARE) small molecule agonists: qHTS cell viability counter screen in human keratinocytes (AID 1919968; active = well fitted curve in the direction sought with a large enough effect in the repeat runs; an effect the other way counts as inactive or inconclusive; also: nearly all actives have a fitted effect of over 55% in size)
Summary of the method: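 After a 5 h attachment period, ARE-reporter keratinocytes were dosed with compounds in DMSO and then cultured 23 h at 37 C. Cell viability came from CellTiter-Fluor signal read after a further 1 h.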

[2] = Nuclear factor erythroid 2-related factor 2/antioxidant responsive element (Nrf2/ARE) small molecule agonists: luciferase reporter gene qHTS assay in human keratinocytes (AID 1919969); also: nearly all actives have a fitted effect of over 35% in size
[3] = target: Gonadotropin-releasing hormone receptor (Homo sapiens) (UniProt P30968); test: Human gonadotropin-releasing hormone receptor (GnRHR) small molecule agonists, calcium flux assay in GnRHR-HEK293 cells (AID 1920063); also: nearly all actives have a fitted effect of over 35% in size
Summary of the method: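 We seeded human GnRHR-expressing HEK293 cells for 18 hours, loaded them with calcium dye for an hour at 37 C, added test compounds, and recorded fluorescence intensity kinetically for three minutes.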

[4] = target: KiSS-1 receptor (Homo sapiens) (UniProt Q969F8); test: Human kisspeptin (KISS1R) small molecule agonists, calcium flux assay in KISS1R-HEK293 cells (AID 1920064; active = well fitted curve in the direction sought with a large enough effect in the repeat runs; an effect the other way counts as inactive or inconclusive)
Summary of the method: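 Kinetic calcium assay, 1 s sampling over 3 min at Ex/Em 480/540, in HEK293 cells engineered with human KISS1R; compounds delivered in DMSO after 1 h dye loading.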

[5] = G protein-coupled receptor (GPCR) small molecule agonists, calcium flux assay: HEK293 wild type cell line counter screen (AID 1920065)
Summary of the method: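 Calcium-sensitive dye, loaded 1 h at 37 C into cells cultured 18 h, reports compound-evoked calcium release as fluorescence (Ex/Em 480/540), measured over 3 min. Agonist mode; 15-point titrations, triplicate.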

[6] = p53 small molecule agonists, cell-based qHTS assay with human liver microsomes (AID 1963577)
Summary of the method: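 p53RE-bla reporter cells were pre-incubated 5 h at 37 C, then treated with compounds plus human liver microsomes (0.5 mg/mL final) and NADPH (0.5 mg/mL final) for 16 h at 37 C. Beta-lactamase activity was read by LiveBLAzer fluorescence after 2 h at room temperature.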

[7] = p53 small molecule agonists, cell-based qHTS assay with rat liver microsomes (AID 1963578)
Summary of the method: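 p53RE-bla cells were exposed to compounds together with rat liver microsomes (0.5 mg/mL final) and NADPH (0.5 mg/mL final) for 16 h at 37 C, then read by LiveBLAzer beta-lactamase fluorescence after 2 h at room temperature.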

[8] = p53 small molecule agonists, cell-based qHTS assay with human liver microsomes: qHTS cell viability counter screen (AID 1963579); also: nearly all actives have a fitted effect of over 45% in size
Summary of the method: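 p53RE-bla cells (4,000/well) were pre-incubated 5 h at 37 C, then given compounds in DMSO plus human liver microsomes (0.5 mg/mL final) and NADPH (0.5 mg/mL final) for 16 h at 37 C. Viability was read by CellTiter-Glo luminescence.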

[9] = p53 small molecule agonists, cell-based qHTS assay with rat liver microsomes: qHTS cell viability counter screen (AID 1963580); also: nearly all actives have a fitted effect of over 45% in size
Summary of the method: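 p53RE-bla HCT-116 cells were exposed 16 h at 37 C to compounds with rat liver microsomes (0.5 mg/mL) and NADPH (0.5 mg/mL). Viability was measured in the same wells as ATP content by CellTiter-Glo luminescence.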

[10] = p53 small molecule agonists, cell-based qHTS assay: qHTS cell viability counter screen (AID 1963581); also: nearly all actives have a fitted effect of over 45% in size
Summary of the method: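 Following 5 h attachment, HCT-116 p53RE-bla cells took up compound for 16 h at 37 C; the reporter was read with B/G FRET substrate (2 h RT), and viability then via CellTiter-Glo ATP luminescence.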

[11] = p53 small molecule agonists, cell-based qHTS assay (AID 1963582; active = well fitted activation curve with a large enough effect in the signal ratio in the repeat runs, not every such curve was filed as active; the % refers to the signal ratio)
Summary of the method: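 In this cell-based concentration-response screen, a p53 response element drives beta-lactamase; cells received DMSO-borne compounds after 5 h culture and were incubated a further 16 h before FRET substrate development.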

[12] = cAMP Responsive Elements (CRE) small molecule agonists, cell-based qHTS assay (AID 1963590)
Summary of the method: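 A CRE-responsive beta-lactamase reporter in HEK 293T cells was used. Treatment ran 3 h at 37 C; detection used LiveBLAzer B/G FRET substrate for 2 h at room temperature.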

[13] = cAMP Responsive Elements (CRE) small molecule antagonists, cell-based qHTS assay (AID 1963591; active = well fitted inhibition curve with a large enough effect in the signal ratio in the repeat runs, not every such curve was filed as active; the % refers to the signal ratio)
Summary of the method: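 HEK293T cells carrying a CRE-driven beta-lactamase reporter receive compound and NKH477 (0.25 uM final) for 3 h. Fluorescence from LiveBLAzer B/G FRET substrate is read after 2 h at room temperature.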

[14] = target: Beta-2 adrenergic receptor (Homo sapiens) (UniProt P07550); test: Adrenergic beta2 receptor (ADRB2) small molecule antagonists, cell-based qHTS assay (AID 1963592); also: series mostly up to about 92 µM; nearly all actives have a fitted effect of over 50% in size
Summary of the method: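 Cells (CHO, stable ADRB2 overexpression) incubated 18-20hr at 37C; compounds added from DMSO; agonist mix (1nM isoproterenol, 100uM IBMX, 25uM Ro-20-1724) added; 0.5hr RT; d2-cAMP and anti-cAMP-cryptate added; 1hr RT; 665/615 nm read.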

[15] = target: D(2) dopamine receptor (Homo sapiens) (UniProt P14416); test: Dopamine D2 receptor (DRD2) small molecule antagonists, cell-based qHTS assay (AID 1963595; active = well fitted inhibition curve with a large enough effect in the signal ratio in the repeat runs, with a control signal flat; the % refers to the signal ratio)
Summary of the method: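 Cells were plated and grown for 24 h at 37 °C. Ro20-1724 (0.1 mM final) went in first, then compound for 10 min. NKH477 (200 nM) with quinpirole (12 nM) followed for 30 min at RT, then HTRF detection reagents for 1 h.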

[16] = target: Beta-2 adrenergic receptor (Homo sapiens) (UniProt P07550); test: Adrenergic beta2 receptor (ADRB2) small molecule agonists, cell-based qHTS assay (AID 1963593);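 also: CHO cells stably overexpressing human ADRB2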
Summary of the method: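 CHO cells stably over-expressing ADRB2 were plated overnight at 37C, then dosed with compounds plus a stimulation mix containing 100uM IBMX and 25uM Ro-20-1724 for 0.5hr at room temperature. cAMP was measured by HTRF competition, 1hr.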

[17] = target: D(2) dopamine receptor (Homo sapiens) (UniProt P14416); test: Dopamine D2 receptor (DRD2) small molecule agonists, cell-based qHTS assay (AID 1963594); also: nearly all actives have a fitted effect of over 35% in size
Summary of the method: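 HEK293 cells stably expressing human DRD2, pre-treated with PDE inhibitor Ro20-1724 (0.1 mM final) and compound 10 min at room temperature, then stimulated with NKH477 (200nM […]) for 30 min. cAMP read by HTRF (665/620 nm).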

[18] = target: 5-hydroxytryptamine receptor 2A (Homo sapiens) (UniProt P28223); test: 5-hydroxytryptamine receptor 2A (HTR2A) small molecule antagonists, cell-based qHTS assay (AID 1963586); also: nearly all actives have a fitted effect of over 45% in size
Summary of the method: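 Antagonist-mode intracellular calcium assay: DOI (4 nM) added after 5 min compound pre-incubation at room temperature to dye-loaded HTR2A-CHO cells. Fluorescence followed for 3 min, sampled every second.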

[19] = target: 5-hydroxytryptamine receptor 2A (Homo sapiens) (UniProt P28223); test: 5-hydroxytryptamine receptor 2A (HTR2A) small molecule agonists, cell-based qHTS assay (AID 1963587); also: nearly all actives have a fitted effect of over 30% in size
Summary of the method: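 CHO cells stably expressing human HTR2A, plated 18 h, loaded with calcium dye 1 h at 37 C. Agonist mode: compounds added and intracellular calcium fluorescence recorded kinetically for 2 min at 1 sec intervals.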

[20] = target: Muscarinic acetylcholine receptor M1 (Homo sapiens) (UniProt P11229); test: Cholinergic receptor muscarinic 1 (CHRM1) small molecule agonists, cell-based qHTS assay (AID 1963589); also: nearly all actives have a fitted effect of over 35% in size
Summary of the method: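 Measures agonist-induced intracellular calcium rise. Stable human CHRM1 CHO line, 1 h dye load at 37 C, compounds from DMSO, kinetic fluorescence read.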

Measured: Potency

Sequence of KiSS-1 receptor (Homo sapiens) (Q969F8 whole entry, looked up): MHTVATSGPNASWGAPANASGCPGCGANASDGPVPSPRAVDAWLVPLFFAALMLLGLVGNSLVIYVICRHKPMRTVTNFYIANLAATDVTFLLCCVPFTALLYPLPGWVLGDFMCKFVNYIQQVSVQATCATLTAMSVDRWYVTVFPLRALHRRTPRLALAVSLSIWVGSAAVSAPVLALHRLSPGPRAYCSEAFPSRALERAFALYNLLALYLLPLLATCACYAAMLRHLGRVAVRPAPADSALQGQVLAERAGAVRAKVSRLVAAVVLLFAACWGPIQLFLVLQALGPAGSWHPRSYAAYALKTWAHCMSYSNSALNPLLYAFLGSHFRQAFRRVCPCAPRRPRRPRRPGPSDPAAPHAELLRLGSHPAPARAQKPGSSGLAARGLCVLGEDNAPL
Sequence of Beta-2 adrenergic receptor (Homo sapiens) (P07550 whole entry, looked up): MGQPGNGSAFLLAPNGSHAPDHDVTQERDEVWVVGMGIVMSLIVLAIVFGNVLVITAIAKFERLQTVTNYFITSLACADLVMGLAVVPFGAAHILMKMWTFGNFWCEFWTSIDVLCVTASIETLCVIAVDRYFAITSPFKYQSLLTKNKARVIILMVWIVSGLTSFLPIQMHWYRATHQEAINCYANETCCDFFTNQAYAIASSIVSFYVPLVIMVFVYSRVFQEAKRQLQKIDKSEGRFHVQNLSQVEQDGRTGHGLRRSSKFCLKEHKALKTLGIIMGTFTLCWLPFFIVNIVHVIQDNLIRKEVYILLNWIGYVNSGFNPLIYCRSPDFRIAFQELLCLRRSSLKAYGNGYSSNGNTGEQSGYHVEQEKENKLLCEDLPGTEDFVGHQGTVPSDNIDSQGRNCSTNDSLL
Sequence of Gonadotropin-releasing hormone receptor (Homo sapiens) (P30968 whole entry, looked up): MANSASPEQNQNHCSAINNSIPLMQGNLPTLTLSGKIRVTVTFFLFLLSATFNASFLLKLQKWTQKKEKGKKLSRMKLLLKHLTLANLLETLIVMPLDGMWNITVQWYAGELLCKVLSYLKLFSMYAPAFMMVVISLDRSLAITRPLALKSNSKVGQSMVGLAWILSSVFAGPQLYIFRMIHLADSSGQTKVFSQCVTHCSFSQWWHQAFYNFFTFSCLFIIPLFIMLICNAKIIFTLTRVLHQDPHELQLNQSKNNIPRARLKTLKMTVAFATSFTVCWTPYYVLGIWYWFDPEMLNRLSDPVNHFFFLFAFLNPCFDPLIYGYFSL
Sequence of D(2) dopamine receptor (Homo sapiens) (P14416 whole entry, looked up): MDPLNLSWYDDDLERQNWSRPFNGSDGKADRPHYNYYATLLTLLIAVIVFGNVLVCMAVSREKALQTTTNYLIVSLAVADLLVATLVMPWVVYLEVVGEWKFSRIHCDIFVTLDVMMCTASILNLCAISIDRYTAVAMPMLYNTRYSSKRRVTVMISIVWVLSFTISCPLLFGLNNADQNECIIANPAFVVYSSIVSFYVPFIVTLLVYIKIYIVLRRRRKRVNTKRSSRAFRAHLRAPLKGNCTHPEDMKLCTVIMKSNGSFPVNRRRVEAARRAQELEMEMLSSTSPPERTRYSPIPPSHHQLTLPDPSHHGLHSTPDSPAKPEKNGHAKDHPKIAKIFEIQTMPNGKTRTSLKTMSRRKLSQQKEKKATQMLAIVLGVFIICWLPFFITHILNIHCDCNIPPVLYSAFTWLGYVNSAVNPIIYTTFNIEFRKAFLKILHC
Sequence of 5-hydroxytryptamine receptor 2A (Homo sapiens) (P28223 whole entry, looked up): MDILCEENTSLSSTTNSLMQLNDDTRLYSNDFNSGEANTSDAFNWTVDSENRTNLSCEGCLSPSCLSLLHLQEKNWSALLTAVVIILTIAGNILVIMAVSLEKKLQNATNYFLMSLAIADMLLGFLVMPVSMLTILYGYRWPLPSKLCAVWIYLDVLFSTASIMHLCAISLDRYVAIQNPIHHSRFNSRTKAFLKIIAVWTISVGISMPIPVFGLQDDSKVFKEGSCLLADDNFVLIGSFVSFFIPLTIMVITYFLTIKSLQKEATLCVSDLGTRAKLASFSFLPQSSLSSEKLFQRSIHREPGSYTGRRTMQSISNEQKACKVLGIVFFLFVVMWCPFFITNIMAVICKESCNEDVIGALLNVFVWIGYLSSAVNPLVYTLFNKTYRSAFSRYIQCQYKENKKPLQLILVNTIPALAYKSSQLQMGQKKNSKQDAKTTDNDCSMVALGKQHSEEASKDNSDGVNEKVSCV
Sequence of Muscarinic acetylcholine receptor M1 (Homo sapiens) (P11229 whole entry, looked up): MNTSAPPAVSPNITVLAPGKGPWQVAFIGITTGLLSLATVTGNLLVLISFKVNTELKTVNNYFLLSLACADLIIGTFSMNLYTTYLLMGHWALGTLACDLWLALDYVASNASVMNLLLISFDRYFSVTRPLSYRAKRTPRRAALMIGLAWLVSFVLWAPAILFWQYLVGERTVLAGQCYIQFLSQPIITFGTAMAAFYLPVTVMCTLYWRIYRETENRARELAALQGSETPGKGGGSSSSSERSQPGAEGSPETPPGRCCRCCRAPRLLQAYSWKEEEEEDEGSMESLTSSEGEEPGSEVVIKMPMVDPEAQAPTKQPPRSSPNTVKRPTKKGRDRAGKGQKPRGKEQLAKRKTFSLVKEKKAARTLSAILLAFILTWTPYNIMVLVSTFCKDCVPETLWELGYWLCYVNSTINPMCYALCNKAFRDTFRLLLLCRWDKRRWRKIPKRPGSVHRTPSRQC

NC(=O)N1c2ccccc2CC(=O)c2ccccc21
inactive: [1] | [2] | [3] | [4] | [5] | [6] | [7] | [8] | [9] | [10] | [11] | [12] | [13] | [14] | [15]

COc1ccc([C@@H]2Sc3ccccc3N(CCN(C)C)C(=O)[C@@H]2OC(C)=O)cc1
inactive: [1] | [2] | [3] | [4] | [5] | [6] | [7] | [8] | [9] | [10] | [11] | [12] | [14] | [16] | [17] | [15]

CC(=O)OCC(=O)[C@@]1(OC(C)=O)[C@@H](C)C[C@H]2[C@@H]3C[C@H](F)C4=CC(=O)C=C[C@]4(C)[C@@]3(F)[C@@H](O)C[C@@]21C
inactive: [1] | [2] | [3] | [4] | [5] | [6] | [7] | [8] | [9] | [10] | [11] | [14] | [16] | [17] | [15]

CC(C)NCC(O)c1ccc(NS(C)(=O)=O)cc1 (stereo not drawn)
inactive: [1] | [2] | [3] | [4] | [5] | [6] | [7] | [8] | [9] | [10] | [11] | [12] | [13] | [17]

CN1CCN(c2c(F)cc3c(=O)c(C(=O)O)cn(CCF)c3c2F)CC1
inactive: [1] | [2] | [3] | [4] | [5] | [6] | [7] | [8] | [9] | [10] | [11] | [12] | [17] | [15]

c1ccc([C@H]2CN3CCSC3=N2)cc1
inactive: [1] | [2] | [3] | [4] | [5] | [6] | [7] | [8] | [9] | [10] | [11] | [12] | [13] | [14] | [15]

CC(C)(C)NC[C@H](O)COc1cccc2c1CCCC2=O
inactive: [1] | [2] | [3] | [4] | [5] | [6] | [7] | [8] | [9] | [10] | [11] | [12] | [13] | [17] | [15]

C[Si](C)(CCCN)O[Si](C)(C)CCCN
inactive: [1] | [2] | [3] | [4] | [5] | [6] | [7] | [8] | [9] | [10] | [18] | [19] | [20] | [12] | [13] | [14] | [16] | [17] | [15]
